DT40 TDP1 no CPT: qHTS for Inhibitors of human tyrosyl-DNA phosphodiesterase 1 (TDP1): qHTS in cells in absence of CPT; DT40 Tdp1-/- hTDP1 cells, no CPT, ATP luminescence, 48 h; AID 686978, 2013; Potency, µM (doses to about 46.2 µM), actives largely listed as inhibitors; actives 15% (n = 420,000); note: nearly all actives have a fitted effect of over 55% in size
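Compound effects on proliferation are scored in DT40 Tdp1-/-;hTDP1 cells in the absence of CPT. ATP levels (CellTiter-Glo luminescence) are recorded after a ≥48 hr, 37 °C incubation.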
RORg inh: ROR gamma (mouse) transcription inhibition; P51450; Drosophila S2 Gal4-RORgamma UAS-luciferase reporter, 20 h; Potency, µM (top dose mostly 53.6 µM), actives largely listed as inhibitors; actives 5.4% (n = 310,000); AID 2551; note: nearly all actives have a fitted effect of over 60% in size
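ROR gamma transcriptional activity was tracked as Gal4-UAS luciferase output in stably transfected Drosophila Schneider cells, with compound added 1 hr before 700 uM copper sulfate induction and a 20 hr ambient-temperature incubation.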
TDP1 cell CPT: DT40-hTDP1 cell growth loss with CPT | AID 686979 | chicken DT40 Tdp1-/-;hTDP1 cells + 20 nM CPT, ATP luminescence, 48 h | Potency, µM (titrated, usually from 46.2 µM), most hits filed as inhibitors | actives 12% (n = 420,000); note: nearly all actives have a fitted effect of over 55% in size
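Chicken DT40 Tdp1-/- cells stably complemented with human TDP1 were seeded at 400 cells/well in medium containing 20 nM camptothecin, exposed to pin-transferred compounds, and grown at 37 °C for at least 48 hr. Viability was read as ATP luminescence.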
ALOX12 inh: ALOX12 (human) lipoxygenase inhibition; P18054; purified 12hLO, xylenol orange hydroperoxide absorbance; Potency, µM (series often up to 108 µM), hits mostly inhibitors; actives 1.1% (n = 580,000); AID 1671190
Target sequence (P18054 whole entry, looked up): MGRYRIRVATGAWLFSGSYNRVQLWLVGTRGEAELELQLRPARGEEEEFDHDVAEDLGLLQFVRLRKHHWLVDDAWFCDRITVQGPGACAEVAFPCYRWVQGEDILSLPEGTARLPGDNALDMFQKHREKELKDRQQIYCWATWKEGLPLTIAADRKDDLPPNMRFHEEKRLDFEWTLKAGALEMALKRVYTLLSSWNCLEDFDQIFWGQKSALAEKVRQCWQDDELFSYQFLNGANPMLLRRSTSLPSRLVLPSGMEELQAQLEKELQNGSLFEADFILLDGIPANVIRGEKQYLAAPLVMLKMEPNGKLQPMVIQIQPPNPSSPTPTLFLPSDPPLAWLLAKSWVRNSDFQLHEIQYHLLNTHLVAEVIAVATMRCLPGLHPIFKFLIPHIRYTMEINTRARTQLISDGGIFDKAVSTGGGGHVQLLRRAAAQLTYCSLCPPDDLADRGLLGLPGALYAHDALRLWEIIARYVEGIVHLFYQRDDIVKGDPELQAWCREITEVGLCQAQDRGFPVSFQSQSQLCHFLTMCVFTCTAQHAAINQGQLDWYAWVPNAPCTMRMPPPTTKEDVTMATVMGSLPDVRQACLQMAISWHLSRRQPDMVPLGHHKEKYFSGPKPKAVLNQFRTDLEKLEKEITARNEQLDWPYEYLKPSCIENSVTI
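Hydroperoxide product was detected by ferrous iron/xylenol orange as the 573 to 405 nm absorbance ratio. Arachidonic acid at 40 uM (final) was turned over for 30 min at room temperature by 150 nM human 12hLO, pH 7.0 Hepes buffer, after 15 min compound preincubation.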
Gal4-VP16 FLuc: Gal4-VP16 reporter inhibition counter-screen; actives 3.5% (n = 310,000); Drosophila S2 Gal4-VP16 UAS-luciferase, luminescence, 20 h; Potency, µM (titrated, usually from 53.6 µM), usual class: inhibitors;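 note: Gal4-VP16 expression switched on by copper sulfate through the metallothionein promoter; nearly all actives have a fitted effect of over 50% in size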
ELG1 repair inh: ELG1-dependent DNA repair inhibition | AID 504467 | actives 2.3% (n = 330,000) | Potency, µM (doses to about 46.1 µM), actives largely listed as inhibitors | HEK293T ELG1-luciferase reporter, luminescence, 16 h; DNA damage induced by 5-fluorouridine; note: nearly all actives have a fitted effect of over 55% in size
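Step one: seed 2,000 cells per well. Step two: pin-transfer compound or DMSO alongside 5-fluorouridine. Step three: incubate 16 hr, 37 °C, 5% CO2. Step four: add ONE-Glo, wait 30 min, read luminescence.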
A number is an active result; . = inactive; ? = inconclusive; / = no result shown. Sampled rows, rich in hits. Any-hit rate of the full collection: about 15%. Calls come from the whole dose curve; as a rule, active = well fitted curve in the direction sought with a large enough effect; inconclusive = small, poorly fitted or top-dose-only effect, or another doubt; inactive = no such curve, though single readings can be large; an effect the other way counts as inactive or inconclusive.

SMILES	DT40 TDP1 no CPT	RORg inh	TDP1 cell CPT	ALOX12 inh	Gal4-VP16 FLuc	ELG1 repair inh
Cc1cc(C(F)(F)F)nc(SC(C(=O)O)c2ccccc2)n1 (configuration not stated)	/	/	/	11µM	/	/
Cc1nnc(NC(=O)c2ccccc2NC(=O)c2ccccc2)s1	.	18µM	.	.	.	?
CCCCC(=O)N1C/C=C\[C@H](c2ccc(OC)cc2)N(Cc2ccc(F)cc2)C(=O)[C@@H]1C	16µM	/	?	?	/	/
O=C(O)CCC(=O)N1N=C(c2ccsc2)CC1c1ccccc1 (configuration not stated)	/	/	/	.	/	/
c1cncc(-c2nc(-n3ccnc3)c3ccccc3n2)c1	?	.	?	?	.	/
CC(C)CCNC(=O)c1cc(-c2ccncc2)cn1C	/	/	/	.	/	/
O=C(Cn1nc2n(c1=O)CCCCC2)NCCC1=CCCCC1	/	/	/	.	/	/
N#Cc1cccc(CN2CCc3nc(C(=O)Nc4cccc(C(F)(F)F)c4)oc3CC2)c1	/	/	/	.	/	/
COc1ccc(NS(=O)(=O)c2cccc(C(=O)N/N=C/c3cn(-c4ccccc4)nc3-c3ccc(OC)cc3)c2)cc1	.	.	?	.	.	.
Cc1ccc([N+](=O)[O-])cc1NC(=O)CN(C(=O)c1ccc(Cl)cc1)C1CCCCC1	18µM	.	21µM	.	.	.
CCCc1n[nH]c2c1/C(=N\OCC)CC(C)(C)C2	.	?	.	40µM	.	?
CN(CCCNC(=O)c1cc2c(Cl)nc3ccccc3c2s1)Cc1ccccc1	20.6µM	?	14.6µM	?	11.2µM	.
O=C(CSc1nnc(CNc2ccc(Cl)cc2)o1)Nc1nc2ccccc2s1	?	14.1µM	.	.	?	.
O=C(N1CCCCC1)C12CC3CC(C1)CC(C(=O)N1CCCCC1)(C3)C2	23µM	.	?	.	.	.
Cc1ccsc1C(=O)N/N=C/c1ccc2c(c1)OCO2	?	?	?	.	?	?
CCOC(=O)C1=C(C)N(c2ccc3c(c2)OCO3)C(=O)NC1c1ccccc1 (configuration not stated)	/	/	/	.	/	/
O=C(C1CCN(c2nnc(N3CCCC3=O)s2)CC1)N1CCN(c2cccc(C(F)(F)F)c2)CC1	1.84µM	.	8.2µM	.	?	?
CC1=CC(C)(C)N2C(=O)C3(SCC(=O)N3c3ccc(F)cc3)c3cc(C)cc1c32 (configuration not stated)	10µM	16µM	29µM	.	.	.
O=C(CCC[C@@H]1[C@H]2CCCN3CCC[C@@H](CN1C(=O)c1cc(F)ccc1F)[C@@H]23)NCC1CC1	/	/	/	.	/	/
NC(=O)C1CCN([C@H]2[C@@H]3OC[C@@H](O3)[C@@H](NCc3ccc(F)cc3)[C@@H]2O)CC1	/	/	/	.	/	/
CCN(CC)CCCNC(=O)c1ccc2c(=O)n(CCc3ccccc3)c(=O)[nH]c2c1	?	/	.	.	/	/
CC(C)C(CCNCc1ccccn1)c1ccc(Cl)cc1 (configuration not stated)	13µM	?	?	.	.	?
CC(NC(=O)C1CCN(C(=O)c2ccc(-n3ccc4ccccc43)s2)CC1)c1ccccc1 (configuration not stated)	18µM	/	?	.	/	/
CC(C)(C)OC(=O)N1CCCC1C(=O)NCc1ccccc1Cl (configuration not stated)	/	/	/	.	/	/
Cc1ccc(NC(=O)c2ccc3c(c2)N(C)C2CCCCCN2C3=O)c(F)c1 (configuration not stated)	/	/	/	.	/	/
SMILES	DT40 TDP1 no CPT	RORg inh	TDP1 cell CPT	ALOX12 inh	Gal4-VP16 FLuc	ELG1 repair inh
CCn1c(C(=O)NCc2cc(Br)ccc2OC)cc2oc3ccccc3c21	?	/	23µM	.	/	/
Cn1nc(C(=O)Nc2nc(-c3ccc4c(c3)OCCO4)cs2)c2ccccc2c1=O	/	/	/	.	/	/
Cc1cc(C)c(C(N)C(=O)O)c(C)c1 (configuration not stated)	/	/	/	.	/	/
Cc1ccccc1C(=O)NC(=S)Nc1sc2c(c1C#N)CCCC2	?	3.5µM	.	.	11µM	?
CCOC(=O)/C=c1\s/c(=C\c2ccc3c(c2)OCCO3)c(=O)n1CC(=O)NCC1CCCO1 (configuration not stated)	.	.	.	.	.	.
O=C([C@@H]1C[C@@H](Sc2nc3ccccc3[nH]2)CN1Cc1ccc(Cl)cc1)N1CCN(c2ccccc2F)CC1	20.6µM	/	?	.	/	/
COCCNC(=O)C(C)[C@@H]1CCc2c(C)cc(OC)c(C)c2C1 (some centres not stated)	/	/	/	.	/	/
Cn1c(NC(=O)C(C)(C)Oc2ccc(Cl)cc2)cc(=O)n(C)c1=O	?	.	16.4µM	?	.	.
Cc1cccc(NC(=S)NC(NC(=O)OCc2ccccc2)C(Cl)(Cl)Cl)c1 (configuration not stated)	?	11µM	23µM	.	?	.
CC(=O)Nc1cccc(C(=O)NC2CCCc3c2cnn3-c2ccc(C(C)(C)C)cc2)c1 (configuration not stated)	?	?	?	.	.	8.2µM
CCCCn1nnc(NC(=S)NC(=O)c2ccc(-c3cccc(Cl)c3Cl)o2)n1	23µM	1.3µM	10µM	/	1.1µM	.
Cc1c(C(=O)N/N=C/c2ccc(Cl)cc2)[nH]c2ccc(Cl)cc12	0.92µM	11µM	0.82µM	.	11µM	.
COc1ccc(-c2noc(CSc3nnc(-c4ccco4)n3C3CCCCC3)n2)cc1OC	/	/	/	.	/	/
COc1cc2oc(=O)c(CC(=O)NC3CCS(=O)(=O)C3)c(C)c2cc1Cl (configuration not stated)	/	/	/	.	/	/
CCc1ccc(C2CC(c3ccc(Cl)cc3)=NNC2=O)cc1 (configuration not stated)	?	.	?	.	.	.
CCOC(=O)c1cc(-c2ccc(Cl)cc2)nc2c1c(C)nn2CCC#N	?	.	?	.	.	?
OCCCNC(=S)Nc1ccc(Oc2ccccc2)cc1	.	.	.	?	?	.
O=C(NC1CCCCC1)C(c1ccc(F)cc1)N(Cc1ccco1)C(=O)Cn1nnc2ccccc21 (configuration not stated)	.	.	.	.	.	.
COc1cc(Nc2nc3ccccc3nc2C(=O)OC(C)C)cc(OC)c1	/	/	/	6.3µM	/	/
CCCNC(=O)c1ccccc1-c1ncc(-c2ccccc2)o1	/	/	/	.	/	/
Cn1nc([N+](=O)[O-])c(C(C#N)c2nc3ccccc3n2C)c(Cl)c1=O (configuration not stated)	23µM	.	?	.	.	?
Cc1ccc2c(c1)nnn2C1CCN(S(=O)(=O)c2ccc(C(=O)O)cc2)CC1	.	.	.	.	.	.
Cc1ccc(-c2csc3ncnc(-n4nnc5ccccc54)c23)cc1C	?	.	21µM	.	.	?
O=C(O)C(Cc1c[nH]c2ccccc12)NS(=O)(=O)c1ccc(Cl)c(C(F)(F)F)c1 (configuration not stated)	.	?	.	40µM	.	.
CCOC(=O)CCc1c(C)c2cc3c(c(C)c2oc1=O)OCN(CCc1ccccc1OC)C3	?	/	29.1µM	.	/	/
